# Measurements taken from PubChem BioAssay AID1768 (National Center for Advancing Translational Sciences (NCATS), 2009).
# The campaign covered roughly 270,000 compounds. About 620 (0.23%) were called active. About 12% were inconclusive and are not listed. The call rests on the fitted dose curve; in most records, active means well fitted inhibition curve with a large enough effect in the polarisation, with a control signal flat (not every such curve was filed as active); inconclusive means small, poorly fitted or top-dose-only effect, or effect the other way, or a change in a side signal; inactive means no such curve, though single readings can be large or run the other way; the % refers to the polarisation. Shown is part of a subset that was picked to be rich in actives. A call without a number means that no potency is given here.
# Biological target: Menin (Homo sapiens) (UniProt O00255)
# Sequence (O00255 whole entry, looked up): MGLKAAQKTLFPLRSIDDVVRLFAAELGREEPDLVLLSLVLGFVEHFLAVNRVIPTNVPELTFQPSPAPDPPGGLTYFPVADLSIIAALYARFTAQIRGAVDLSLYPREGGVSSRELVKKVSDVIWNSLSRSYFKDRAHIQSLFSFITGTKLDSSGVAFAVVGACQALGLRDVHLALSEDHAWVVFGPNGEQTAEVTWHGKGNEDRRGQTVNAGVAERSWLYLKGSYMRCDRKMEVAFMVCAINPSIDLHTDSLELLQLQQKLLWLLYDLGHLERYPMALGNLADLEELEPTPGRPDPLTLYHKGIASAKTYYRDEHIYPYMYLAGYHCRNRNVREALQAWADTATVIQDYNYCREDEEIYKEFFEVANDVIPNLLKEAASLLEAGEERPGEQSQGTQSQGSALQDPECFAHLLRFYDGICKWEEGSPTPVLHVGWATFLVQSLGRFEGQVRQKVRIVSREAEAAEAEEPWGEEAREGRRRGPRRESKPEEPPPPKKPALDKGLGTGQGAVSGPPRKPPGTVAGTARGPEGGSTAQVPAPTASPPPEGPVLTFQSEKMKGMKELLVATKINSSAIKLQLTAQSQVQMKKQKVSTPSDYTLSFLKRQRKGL
# Experiment: qHTS Assay for Inhibitors Targeting the Menin-MLL Interaction in MLL Related Leukemias: Competition With Texas Red Labeled MLL-derived Mutant Peptide
# Conditions: fluorescence polarization; series mostly up to 61.6 µM
# Excerpt: qHTS Assay for Inhibitors Targeting the Menin-MLL Interaction in MLL Related Leukemias NIH Chemical Genomics Center [NCGC] NIH Molecular Libraries Probe Centers Network [MLPCN] MLPCN Grant: MH084875-01A1 Assay Submitter (PI): Jolanta Grembecka, Tomasz Cierpicki, University of Virginia Translocations of the MLL (Mixed Lineage Leukemia) gene are frequently found in human leukemias affecting both children and adults. Fusion of MLL to one of more than 60 genes results in generation of oncogenic proteins upregulating Hox genes, which are vital to blood cell development. Patients harboring fusion of the MLL gene suffer from aggressive leukemias and respond poorly to available therapies. All of the oncogenic fusion proteins have a preserved N-terminal fragment of MLL that has been identified to interact with menin. It has been recently discovered that association with menin is critical to the leukemogenic activity of the MLL fusion oncoproteins. Selective targeting of the menin-MLL interaction could provide an attractive therapeutic approach to develop novel drugs for MLL-related leukemias. Small molecules blocking the menin-MLL interaction should reverse the oncogenic potential of MLL fusion proteins. We have developed and optimized a fluorescence polarization-based assay for the identification of Menin-MLL inhibitors. The assay was run employing two different MLL-derived peptides. The present assay uses a 12 amino acid peptide labeled with fluorescein at its N-terminus. This peptide consists of the menin high affinity binding motif from MLL and is potently bound by menin. Another peptide with a mutated sequence, labeled with Texas Red, was used in parallel as a less stringent screen for inhibitors.
# The Menin protein, the MLL-wild type (w.t.) derived peptide (N-terminal 12 amino acids), the MLL-derived peptide labeled with Texas Red and the MLL-w.t. peptide labeled with Fluorescein were kindly supplied by laboratory of Dr. Jolanta Grembecka, University of Virginia. All protein and peptide solutions were stored in single use aliquots at -80C. The Eu3+ Cyrptate-conjugated mouse monoclonal antibody anti-6 Histidine (Eu3+-AB) and the Streptavidin-XL665 conjugate (XL665) were purchased from Cisbio International (Bedford, MA). All antibody and XL665 conjugate solution stocks were stored in single use aliquots at -20C. The Buffer components for all assays were purchased from Sigma-Aldrich (St. Louis, MO) and Invitrogen (Carlsbad, CA). FP Assay Reagents: 1. FP reaction buffer: 50 mM Tris-HCl pH 7.5, 50 mM NaCl, 1mM DTT. Before use, 0.05% BSA is added. 2. Menin protein, MLL-w.t. labeled with fluorescein, MLL-mutant peptide labeled with texas red. Stored in singe use aliquots at -80C. 3. MLL-w.t. unlabeled peptide as positive control: 10 uM final in FP buffer. FP Assay Procedure: 1. Prepare Menin at 200 nM, MLL-w.t.-fluorescein at 25 nM, and MLL-mutant-texas red at 50 nM mixture in FP buffer. 2. Prepare Menin at 200 nM, MLL-w.t.-fluorescein at 25 nM, MLL-mutant-texas red at 50 nM, and 10 uM MLL-w.t. unlabeled mixture in FP buffer. 3. Prepare MLL-w.t.-fluorescein at 25 nM and MLL-mutant-texas red at 50 nM mixture in FP buffer. 3. Dispense 4 ul per well of reagent in step 1 in columns 2, 4 - 48 in a black 1536 well plate, dispense 4 ul per well of reagents from steps 2 and 3 in columns 1 and 3 respectively. Incubate plate at ambient for 15 minutes. 4. Transfer 23 nl per well of compound to plate and incubate at ambient for 1 hr. 5. Read fluorescence polarization for each label using the PerkinElmer Envision. Envision protocol for fluorescein: FITC FP Dual Enh Mirror, Excitation filter 480, Emission filter (1) P-pol 535, Emission filter (2) S-pol 535 Envision protocol for texas red: FP Dual Enh Mirror, Excitation filter 555, Emission filter (1) P-pol 632, Emission filter (2) S-pol 632
# Potency means the concentration at half of the fitted maximal effect.
row,Compound,Potency
1,COc1ccc(CNc2ncnc3ccc(-c4cccnc4)cc23)c(OC)c1,inactive
2,CC1CCCCC1NC(=O)CCS(=O)(=O)c1ccc2c(c1)NC(=O)CO2 (centres undefined),inactive
3,CCOc1ccc(N(CC(=O)NCCc2ccc(F)cc2)S(=O)(=O)c2ccccc2)cc1,inactive
4,O=C(COC(=O)c1c2c(nc3ccccc13)/C(=C\c1cccs1)CCC2)Nc1ccccc1Cl,14.1 µM (active)
5,O=C(NCCc1cccc(F)c1)C1CCCN(c2nc3ccccc3s2)C1 (centres undefined),inactive
6,CCOC(=O)c1ccc(NC(=O)c2ccc(NC(=O)C3CCCO3)cc2)cc1 (centres undefined),inactive
7,COc1ccc2[nH]c(C(=O)N/N=C/c3cc(OC)c(OC)c(OC)c3)cc2c1,inactive
8,O=C(Nc1nc(-c2ccc(-c3ccccc3)cc2)cs1)c1cnccn1,inactive
9,CCOc1cc(/C=C/c2nc3ccccc3c(=O)[nH]2)cc(Br)c1OC,inactive
10,Cc1ccc(C(=O)NNC(=O)c2cc3cc4ccccc4nc3s2)cc1,17.8 µM (active)
11,O=C(NCCCO)c1cc2c([nH]c3ccccc32)c(-c2ccc(F)cc2)n1,inactive
12,O=C1CCN(Cc2ccccc2)CCN1[C@H](CSc1ccccc1)c1ccccc1,inactive
13,O=C(c1cc(C(=O)N2CCN(c3ccc(F)cc3)CC2)cc([N+](=O)[O-])c1)N1CCN(c2ccc(F)cc2)CC1,inactive
14,CCc1ccc(C(CNc2nc(C(F)(F)F)nc3ccccc23)N(C)C)cc1 (centres undefined),inactive
15,O=C(c1ccccc1)N1CCC(CC2CC(c3ccc(Cl)cc3)=NO2)(C(=O)NCC2CCCCC2)CC1 (centres undefined),inactive
16,CCOC(=O)c1ccccc1NS(=O)(=O)c1c(C)nc2sccn2c1=O,inactive
17,COCCNC(=O)COc1ccc(N(C)S(=O)(=O)c2ccc3ccccc3c2)cc1,inactive
18,COc1cc(C(=O)NCc2cc3cc(Cl)ccc3n2C)cc(OC)c1OC,inactive
19,COc1cccc(OCC(O)CNC(=O)c2oc3c(C)c(C)ccc3c2C)c1 (centres undefined),inactive
20,O=C(CN1C(=O)COc2ccc(Cl)cc21)N1CCOCC1,inactive
21,CCOc1ccc(C(C(=O)NC2CCCC2)N(C(=O)c2snc(C(N)=O)c2N)C2CCCC2)cc1 (centres undefined),inactive
22,CCCOc1ccc(N/C=C/C(=O)C(C)(C)C)cc1,inactive
23,N#Cc1ccc(-c2ccc(Cl)cc2)nc1Oc1ccc(F)cc1,20 µM (active)
24,CCC(=O)c1cn(CCOc2ccccc2OC)c2ccccc12,inactive
25,COc1ccc(-c2nc3c(s2)CCc2onc(-c4ccc(OC)cc4)c2-3)cc1,inactive
26,Cc1cccc(OCC(=O)Nc2ccc(NC(=O)c3ccco3)c(C)c2)c1,inactive
27,CNc1nc2c(C)cccn2c(=O)c1C=Nc1ccc(OC)cc1,inactive
28,Cc1ccc(S(=O)(=O)NNC(=O)/C=C/c2cccc(F)c2)cc1,inactive
29,CCn1c(=N)c(C(=O)NCCCOC)cc2c(=O)n3cccc(C)c3nc21,inactive
